Data published in PubChem BioAssay (EPA / NIEHS).
Several values for one entry are separate records, joined by “and”; a condition that tells them apart may be missing. Equal entries are not always repeated. Some structures have more than one record in an assay (separate samples or runs), and their calls can disagree. Activity calls are given as the source filed them. The calls were made as follows: active = hit-call score of the fitted dose curve at least 0.9, where 1 is the maximum; inactive = score below 0.9.

Experiments:
[1] = biological target: Paired box protein Pax-6 (Homo sapiens) (UniProt P26367); test: ATG_Pax6_CIS: Attagene CIS-FACTORIAL HepG2 Assay for human Paired Box 6 (PAX6) (AID 2282956); conditions: HepG2 CIS-FACTORIAL PAX6 reporter transcription, RNA readout; actives raise or lower the signal
Sequence of Paired box protein Pax-6 (Homo sapiens) (P26367 whole entry, looked up): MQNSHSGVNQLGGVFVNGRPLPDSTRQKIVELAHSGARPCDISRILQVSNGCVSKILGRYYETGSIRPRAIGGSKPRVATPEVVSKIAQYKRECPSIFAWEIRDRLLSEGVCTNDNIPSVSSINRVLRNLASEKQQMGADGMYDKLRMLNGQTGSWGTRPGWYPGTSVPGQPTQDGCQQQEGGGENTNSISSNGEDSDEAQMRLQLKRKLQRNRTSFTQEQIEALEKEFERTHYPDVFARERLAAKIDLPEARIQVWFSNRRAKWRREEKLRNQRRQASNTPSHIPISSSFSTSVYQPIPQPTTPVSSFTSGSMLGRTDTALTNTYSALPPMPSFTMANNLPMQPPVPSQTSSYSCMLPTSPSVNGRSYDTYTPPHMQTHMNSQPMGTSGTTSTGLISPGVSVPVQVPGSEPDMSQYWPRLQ
Outline: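 Read-out is reporter transcript level, measured by RT-PCR with fluorescent primer extension and capillary electrophoresis after 24 h dosing of transfected HepG2 cells. Activity in either direction fitted relative to DMSO control.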

[2] = ATG_PXRE_CIS: Attagene CIS-FACTORIAL HepG2 Assay for human Pregnane X Receptor Element (PXRE) (AID 2282957); conditions: HepG2 Attagene CIS-FACTORIAL PXRE reporter, mRNA; actives raise or lower the signal
Outline: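 Reporter transcripts under endogenous PXR-responsive cis-regulation quantified from total RNA of transfected HepG2 cells 24 h post-dosing, via RT-PCR with fluorescent primer extension and capillary electrophoresis. Gain or loss of signal fitted against DMSO baseline.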

[3] = ATG_PPRE_CIS: Attagene CIS-FACTORIAL HepG2 Assay for human Peroxisome Proliferator-activated Response Element (PPRE) (AID 2282958); conditions: HepG2 PPRE cis-element reporter, Attagene transcription factor profiling; actives raise or lower the signal
Outline: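 Measured endpoint: PPRE-controlled reporter mRNA, detected by RT-PCR and capillary electrophoresis fluorescence, from transiently transfected HepG2 cells 24 h after dosing. Curves fitted in both directions using DMSO baseline.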

[4] = ATG_RORE_CIS: Attagene CIS-FACTORIAL HepG2 Assay for human RAR-related Orphan Receptor Element (RORE) (AID 2282959); conditions: HepG2 Attagene cis-factorial RORE reporter, mRNA; actives raise or lower the signal
Outline: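 Transiently transfected HepG2 reporter cells were treated 24 h. Reporter transcripts were detected by RT-PCR and capillary electrophoresis, with bidirectional fitting against DMSO.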

[5] = ATG_Sox_CIS: Attagene CIS-FACTORIAL HepG2 Assay for human SRY-box transcription factor (SOX) (AID 2282960); conditions: HepG2 Attagene cis-factorial SOX reporter, mRNA; actives raise or lower the signal
Outline: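 Gain- or loss-of-signal endpoint, fitted bidirectionally with DMSO as negative control. Based on reporter mRNA from transfected HepG2 cells harvested 24 h post-treatment and quantified via RT-PCR and capillary electrophoresis.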

[6] = biological target: Transcription factor Sp1 (Homo sapiens) (UniProt P08047); test: ATG_Sp1_CIS: Attagene CIS-FACTORIAL HepG2 Assay for human Specificity Protein 1 (Sp1) (AID 2282961); conditions: HepG2 Sp1 cis-reporter transcription, actives raise or lower the signal
Sequence of Transcription factor Sp1 (Homo sapiens) (P08047 whole entry, looked up, the tested form may be a part): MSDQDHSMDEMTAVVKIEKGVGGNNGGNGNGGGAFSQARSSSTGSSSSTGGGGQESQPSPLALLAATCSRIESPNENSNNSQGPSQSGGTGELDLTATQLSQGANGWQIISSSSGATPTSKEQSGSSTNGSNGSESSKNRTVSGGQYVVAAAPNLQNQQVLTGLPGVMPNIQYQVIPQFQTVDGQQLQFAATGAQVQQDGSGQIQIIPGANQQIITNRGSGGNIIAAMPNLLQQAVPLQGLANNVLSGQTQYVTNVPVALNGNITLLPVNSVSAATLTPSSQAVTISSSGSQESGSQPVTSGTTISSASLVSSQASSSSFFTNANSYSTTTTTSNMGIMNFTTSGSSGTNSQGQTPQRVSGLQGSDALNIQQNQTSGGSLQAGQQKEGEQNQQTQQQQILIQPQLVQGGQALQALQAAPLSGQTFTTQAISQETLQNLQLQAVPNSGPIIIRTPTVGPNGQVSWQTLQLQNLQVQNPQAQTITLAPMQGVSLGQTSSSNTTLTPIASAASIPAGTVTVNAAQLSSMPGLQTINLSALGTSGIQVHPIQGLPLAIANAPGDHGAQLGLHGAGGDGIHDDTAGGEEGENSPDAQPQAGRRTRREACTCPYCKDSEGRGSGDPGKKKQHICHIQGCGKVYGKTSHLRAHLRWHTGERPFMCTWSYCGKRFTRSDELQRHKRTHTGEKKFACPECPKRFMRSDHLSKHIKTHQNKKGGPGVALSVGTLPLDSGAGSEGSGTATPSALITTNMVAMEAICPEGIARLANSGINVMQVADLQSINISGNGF
Outline: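 Endpoint reflects endogenous Sp1 transcriptional activity, not an exogenous fusion protein: HepG2 cells with transfected cis-regulated reporters, 24 h dosing, RT-PCR/capillary electrophoresis mRNA read-out, DMSO-normalised bidirectional fit.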

[7] = biological target: Signal transducer and activator of transcription 3 (Homo sapiens) (UniProt P40763); test: ATG_STAT3_CIS: Attagene CIS-FACTORIAL HepG2 Assay for human Signal Transducer and Activator of Transcription 3 (STAT3) (AID 2282963); conditions: HepG2, Attagene cis-factorial STAT3 reporter transcription; actives raise or lower the signal
Sequence of Signal transducer and activator of transcription 3 (Homo sapiens) (P40763 whole entry, looked up): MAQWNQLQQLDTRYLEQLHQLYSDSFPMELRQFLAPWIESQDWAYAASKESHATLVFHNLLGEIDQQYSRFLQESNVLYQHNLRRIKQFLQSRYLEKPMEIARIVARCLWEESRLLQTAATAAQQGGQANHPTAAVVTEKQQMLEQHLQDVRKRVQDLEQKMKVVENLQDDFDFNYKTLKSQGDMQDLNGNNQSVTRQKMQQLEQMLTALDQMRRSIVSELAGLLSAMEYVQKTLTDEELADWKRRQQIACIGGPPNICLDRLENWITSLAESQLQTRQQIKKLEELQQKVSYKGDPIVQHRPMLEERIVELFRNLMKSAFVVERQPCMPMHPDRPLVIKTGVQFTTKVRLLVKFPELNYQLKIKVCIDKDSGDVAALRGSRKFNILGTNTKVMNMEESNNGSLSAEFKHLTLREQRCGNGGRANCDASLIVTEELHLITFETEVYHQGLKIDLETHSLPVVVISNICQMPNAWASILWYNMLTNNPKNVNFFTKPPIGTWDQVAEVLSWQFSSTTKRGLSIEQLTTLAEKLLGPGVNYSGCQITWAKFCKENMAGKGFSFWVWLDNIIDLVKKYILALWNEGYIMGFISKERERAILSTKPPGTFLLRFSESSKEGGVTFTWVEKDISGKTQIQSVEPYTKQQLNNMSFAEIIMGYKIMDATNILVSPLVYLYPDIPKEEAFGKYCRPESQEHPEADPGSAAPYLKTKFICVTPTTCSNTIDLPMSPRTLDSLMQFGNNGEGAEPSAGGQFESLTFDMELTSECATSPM
Outline: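 Readout is reporter transcript quantified by RT-PCR and capillary electrophoresis, with 6-FAM primer extension and HpaI digestion. Total RNA is taken 24 h after dosing transiently transfected HepG2 carrying cis-regulated reporter units. Bidirectional fit against DMSO.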

[8] = ATG_TA_CIS: Attagene CIS-FACTORIAL HepG2 Assay for human TA Basal Promoter (AID 2282964); conditions: HepG2 Attagene CIS-factorial TA basal promoter reporter; actives raise or lower the signal
Outline: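 Multiplexed mRNA reporter assay, HepG2, 24 h. Reporter cDNA amplified, 6-FAM primer-extended, HpaI-cut, CE-sized; DMSO = negative control and baseline.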

[9] = ATG_TCF_b_cat_CIS: Attagene CIS-FACTORIAL HepG2 Assay for human T-Cell-Factor with beta-catenin (TCF/b-cat) (AID 2282965); conditions: HepG2 TCF/beta-catenin cis-reporter transcription, actives raise or lower the signal
Outline: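 Endogenous TCF/LEF activity read as reporter transcript level via RT-PCR and capillary electrophoresis fluorescence in transfected HepG2, 24 h exposure; gain or loss of signal fitted against DMSO controls.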

[10] = ATG_SREBP_CIS: Attagene CIS-FACTORIAL HepG2 Assay for human Sterol Regulatory Element Binding (SREBP) (AID 2282962); conditions: HepG2 Attagene cis-factorial SREBP reporter, mRNA; actives raise or lower the signal
Outline: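 Endogenous SREBP activity read as cis-element-driven reporter transcript in transiently transfected HepG2, 24 h post-dosing; quantified via RT-PCR plus capillary electrophoresis of fluorescent fragments. Gain or loss of signal fitted relative to DMSO baseline.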

Measured: AC50

CCNc1nc(NC(C)C)nc(SC)n1
active: [2] 13.5 µM
not listed: [10]
inactive: all other assays above

CCCCCCCCOC(=O)c1ccccc1C(=O)OCCCCCCCC
active: [2] 5.64 µM
not listed: [7]
inactive: all other assays above

CCC(C)(CC)c1cc(NC(=O)c2c(OC)cccc2OC)on1
active: [2] 0.202 µM | [10] 10.8 µM
not listed: [7]
inactive: all other assays above

Oc1ccc(Cl)cc1Cl
active: [2] 64.5 µM
not listed: [7]
inactive: all other assays above

COc1ccc(O)c(C(C)(C)C)c1
active: [1] 146 µM | [2] 8.2 µM | [6] 184 µM | [9] 162 µM
inactive: [5] | [10] | [8]

C1CC2OC2CC1C1CO1 (stereo unspecified)
active: [2] 59.2 µM
not listed: [7]
inactive: all other assays above

O=S(=O)(O)C(F)(F)C(F)(F)C(F)(F)C(F)(F)C(F)(F)C(F)(F)F
active: [2] 51.4 µM [middle of 4 runs] | [3] 97.7 µM [middle of 4 runs]
not listed: [10]
inactive: all other assays above

Clc1ccc(Cl)cc1
not listed: [7] | [10]
inactive: all other assays above

CC1=C2C[C@H]3[C@@H](CC=C4C[C@@H](O)CC[C@@]43C)[C@@H]2CC[C@]12O[C@@H]1C[C@H](C)CN[C@H]1[C@H]2C
inactive: [2] | [3] | [5] | [9]
active: [1] 13.5 µM | [4] 12.9 µM | [6] 12.8 µM | [8] 12.7 µM

Cc1ccccc1CO[C@@H]1C[C@@]2(C(C)C)CC[C@]1(C)O2
active: [2] 2.14 µM | [3] 50 µM
not listed: [7] | [10]
inactive: all other assays above

Clc1ccc(C(Cl)(Cl)Cl)cc1
not listed: [3] | [7] | [10]
inactive: all other assays above

C[C@]12CCC(=O)C=C1CC[C@@H]1[C@@H]2CC[C@@]2(C)[C@H]1CC[C@]2(C)O
active: [9] 55.7 µM and 15.9 µM
inactive: [1] | [3] | [4] | [5] | [6] | [8] | [9]

Cc1ccc(O)c(C)c1
active: [9] 168 µM
not listed: [7] | [10]
inactive: all other assays above

c1cc2ccc3cccc4ccc(c1)c2c34
active: [2] 8.77 µM
not listed: [10]
inactive: all other assays above

CC(C)C(=O)OCC(C)(C)C(OC(=O)C(C)C)C(C)C (stereo unspecified)
active: [2] 26.7 µM
not listed: [7] | [10]
inactive: all other assays above

ClC1=C(Cl)[C@]2(Cl)[C@@H]3[C@H]4C[C@H]([C@@H]5O[C@H]45)[C@@H]3[C@@]1(Cl)C2(Cl)Cl
active: [2] 1.58 µM | [9] 4.74 µM
not listed: [7] | [10]
inactive: all other assays above

CCCCCCCCCC[N+](C)(C)CCCCCCCCCC
inactive: [2] | [5] | [8]
active: [1] 7.61 µM | [3] 185 µM | [4] 19.8 µM | [6] 190 µM | [10] 3.63 µM | [9] 11 µM

O=C(NC(=O)c1cc(F)c(F)cc1Cl)Nc1cc(F)ccc1N1CCC(C(=O)O)CC1
active: [2] 4.65 µM
not listed: [10]
inactive: all other assays above
